Experimental data published in ChEMBL document CHEMBL4513216, “Probing the Open Global Health Chemical Diversity Library for Multistage-Active Starting Points for Next-Generation Antimalarials” (ACS Infect Dis, 2020).
The whole screen tested about 69,000 compounds, of which about 8,600 (12%) showed an effect of 50% or more. Only a selection was taken, and strong results are over-represented in it overall.

What follows are compounds tested on Plasmodium berghei (assay: Screen against P. berghei liver stage (PbLuc), transformed with Luciferase, at 10uM). Details: tested at 10 uM.
Type: functional, HepG2

SMILES	INHIBITION [%]
Cc1cc(CN(C)C(=O)NC(C)Cc2ccco2)no1 (stereo not given)	34.2
Cc1ccc(C)c(OCc2cc(C(=O)N(C)CC(O)CO)no2)c1 (stereo not given)	10.4
O=C1NC2(CCN(C(=O)N3CCOCC3)CC2)CC1c1cccnc1 (stereo not given)	9.34
Cc1nn(C)cc1S(=O)(=O)N(C)[C@@H]1CCC[C@@H](n2ccnc2)[C@@H]1O	23
CN(Cc1ccc(F)cc1)C(=O)NCC1(N2CCOCC2)CCSC1 (stereo not given)	36.8
CCC(=O)N1CCN(C(=O)Cn2cccn2)CC1	27.45
CCc1nn(C)c(Cl)c1CN1CCC(c2cc(O)nc(C)n2)CC1	3.96
CCOc1ccc(CN2CCC(c3ccn[nH]3)C2)cc1CO (stereo not given)	43.85
Cc1csc(CN2CC[C@H]3C[C@@H](c4nnc(C)[nH]4)O[C@@H]3C2)n1	72.3
Cc1ccc(-c2cc(CN3CCc4cncnc4C3)on2)cc1	-8.91
CCCN(C(=O)c1ccccn1)c1nc2c(s1)CCc1c-2cnn1C	63.1
Cc1noc(C)c1CN(C)C(=O)c1ccc(C(F)(F)F)nc1	-9.37
CN(Cc1noc(C(C)(C)C)n1)CC1CCN(CCO)CC1	37.5
CC(C)Cn1cc(NCc2cscn2)cn1	-24.5
CN(C)c1ncccc1CNC(=O)NCCN(C)C1CCCC1	28.8
COCCC(=O)N1CCC2(CCN(Cc3ccc(OC)c(F)c3)C2)C1 (stereo not given)	-10.3
CCN(CC1CCCCO1)C(=O)CCNC(=O)c1ccccc1F (stereo not given)	28.5
Cc1ccc(-c2noc(CN3CCCC(Cn4cncn4)C3)n2)cc1 (stereo not given)	48.2
Cc1cccc(C)c1OCCCN1CCN(CC2CCCO2)CC1 (stereo not given)	67.1
N#Cc1ccc(CN2C(=O)c3ccccc3CS2(=O)=O)cc1	-9.35
Cc1cccc(CN(C(=O)NCc2ccccn2)C2CC2)c1	19.4
c1ccc(CN2C[C@@H]3COC[C@]3(COCc3ccncc3)C2)nc1	48.6
O=C(NCCS(=O)(=O)N1CCN(c2ncccn2)CC1)C1CCCC1	-33.5
COc1ccc(NC(=O)N2CCN(c3ncccn3)CC2)cn1	-7.11
Cc1cc(=O)n(C)cc1NC(=O)Cc1cccc(F)c1	25.1
O=C(NCc1cc2ccccc2s1)c1cc(CN2CCCC(O)C2)on1 (stereo not given)	50.8
c1cc(C2CCN(Cc3ccc4c(c3)OCO4)CC2)ccn1	19.4

SMILES	INHIBITION [%]
CSc1cccc(CN(C)C(=O)c2ccc(C3CCCNC3)cc2)c1 (stereo not given)	9.56
CCOc1ccc(CN2CCC(c3[nH]ncc3C)C2)cc1CO (stereo not given)	14.65
O=C(NCC1CCOC1)Nc1ccc(Oc2ccc(F)cc2)nc1 (stereo not given)	3.67
CN1N=C(C(=O)NCCc2ccc(OC3CCCC3)cc2)CCC1=O	45.4
CN1CCc2c(C#N)c(NCc3ccco3)n3cnnc3c2C1	19.7
COc1cccc(-c2n[nH]cc2CNC2CCN(C(C)C)CC2)c1	-59.5
NCc1ccc(Oc2ccc(F)c(F)c2)cc1C(F)(F)F	26.1
CN(C)CC1COCCN1C(=O)c1ccccc1C(=O)c1ccccc1 (stereo not given)	22.6
Cc1c[nH]nc1C1CCN(c2cnccn2)C1 (stereo not given)	9.745
CNC(=O)NC(=O)C(C)N1CCN(C2CCCC2)CC1 (stereo not given)	28.7
Cc1cc(C)c(C(=O)Nc2cccc(CN3CCC(CO)CC3)c2)o1	-30
CCN(Cc1ccccc1)C1CCN(c2cc(C)nn2C)C1=O (stereo not given)	57.2
O=C(NCCn1ccnc1)N1CCCN(Cc2cccs2)CC1	-39.7
O=C(Cc1ccccc1)N1CCN(Cc2noc(C3CC3)n2)CC1	1.77
Cc1c[nH]nc1C1CCN(C(=O)C2CCCC2)C1 (stereo not given)	65.7
CC(O)CN1CCN(Cc2coc(-c3ccccc3)n2)CC1 (stereo not given)	1.45
CCc1nc2n(n1)CC(NCc1nc3ccccc3o1)CC2 (stereo not given)	11.9
OCCn1cc(CN2CCN(CCOc3cccc(F)c3)CC2)cn1	33.95
CCc1cc(=O)[nH]c(-c2ccc(NC(C)CN3CCOCC3)nc2)n1 (stereo not given)	-33.9
CCCc1ccc(OCCNCc2ccco2)c(OC)c1	1.71
NC(=O)NC(=O)CCSCc1coc(-c2ccc(F)cc2)n1	67.8
Cc1c[nH]c(CN(C)C(=O)[C@@]23CNC[C@@H]2CN(c2ncccn2)C3)n1	30
O=C(CCc1nnc2ccccn2c1=O)NCc1ccc2c(c1)OCO2	57
COc1cc(C)c(S(=O)(=O)CC(=O)N(C)C2CC2)cc1OC	50.4
Cc1noc(C)c1-c1cccc(C2CN(CC(=O)N(C)C)CCO2)n1 (stereo not given)	24.35
CCc1nc(C2NC3(CCCC3)C(=O)N2CC2CC2)cs1 (stereo not given)	61.6
CO[C@@H]1CC[C@H]2[C@H]1OCCN2S(=O)(=O)C1CC1	-15.2

SMILES	INHIBITION [%]
Cc1nccn1CC1CCCN(C(=O)Cc2ccsc2)C1 (stereo not given)	42.5
NC(c1ccc(Cl)cc1)c1cccs1 (stereo not given)	22.5
CCSCC(C)NCc1cc(-c2ccco2)on1 (stereo not given)	13.7
CC(=O)NCC(=O)N1CCN(CC2CC2)c2ncccc2C1	27.9
COc1ccc(CN2CCc3ncnc(OC(C)C)c3CC2)cc1	56.7
O=C(NCCCN1CCOCC1)c1ccc(-c2ccccc2)[nH]c1=O	41.4
CC(C)C(NC(=O)NCCNc1ccccn1)c1cccs1 (stereo not given)	50.4
O=c1ccc(-c2ccccc2F)nn1CN1CCCCCC1	-22.9
N#CCCN(C(=O)CN1CCCC1c1ccccc1Cl)c1ccccc1 (stereo not given)	67.1
CC(Cn1cncn1)NCc1ccc2nonc2c1 (stereo not given)	12
O=C(N1CCOCC1)N1CCN(CC(O)c2ccc(F)cc2)CC1 (stereo not given)	-11.4
O=C(c1cc(Br)ccc1Cl)N1CCN(Cc2ccco2)CC1	36.9
c1cc(CCNc2ccc(CC3CCNC3)cn2)ccn1 (stereo not given)	19.3
CC(C)c1ccc(/C=C/CC(=O)NC2CCN(C(N)=O)C2)cc1 (stereo not given)	36.5
NC(=O)C1CN(C(=O)Nc2ccccc2-c2cccs2)CCO1 (stereo not given)	57.2
CN(C)C(=O)N1CCC[C@]2(C(=O)N(C)C)CN(c3ccccn3)C[C@@H]2C1	-2.35
COCCN1CCC(CNC(=O)c2c[nH]c(=O)c(Cl)c2)CC1	-16
Cc1ccc2c(c1)CCC2NCc1c(C)nn(C)c1N1CCOCC1 (stereo not given)	33.8
Cc1cc2c(=O)n3c(nc2s1)CCN(C(=O)c1sc(C)nc1C)CC3	80.9
Cn1ccnc1C(=O)N1CCC2(CCN2c2ncccn2)C1 (stereo not given)	71.3
Cc1cc(CNC(=O)CCCN2CCCCC2)n(C)n1	73.6
CN(C)CCN1CCOCC2(C1)CN(Cc1ccsc1)CCO2 (stereo not given)	25.6
N#Cc1ccc(C(=O)N2CC[C@H]3[C@@H]2CCC(=O)N3c2ccccc2)cc1	43.8
Clc1ccc(OCCc2cc(C3CCN(c4ncccn4)C3)n[nH]2)cc1 (stereo not given)	36.22
Oc1cc(C2CCCCN2Cc2cccs2)nc(-c2ccncc2)n1 (stereo not given)	19.25
O=C(c1cccnc1O)N1CCOC(Cc2cccc(C(F)(F)F)c2)C1 (stereo not given)	31.7
Cc1cnn(CC(=O)N2CCCN(c3nc(C)cs3)CC2)c1	35.9

SMILES	INHIBITION [%]
CO[C@H]1CCN(Cc2cccc(C)n2)[C@@H]2CN(Cc3cccnc3)C[C@H]12	30.1
CCOC(=O)N1CCN(CC(=O)Nc2ccc(F)cc2Cl)CC1	25.6
COc1ccnc(N2CCN(C(=O)Cc3ccsc3)CC2)n1	-47.6
CN1CCC(Cc2nc(-c3cnccn3)n(Cc3ccccc3)n2)CC1	-14.3
Cc1nonc1OCCNC(=O)CCCc1ccc(Cl)cc1	57.8
CCc1cc(CNC(=O)N2CCC(Cc3cnn(C)c3)C2)on1 (stereo not given)	3.1
Cc1cccc2[nH]cc(CC(=O)N3CCC(Nc4cccnn4)CC3)c12	24
CCc1ccc(-c2cn3c(C(=O)N[C@H](C(N)=O)[C@@H](C)O)csc3n2)cc1	-171
Cn1cc(C2CCCN2C(=O)c2cnc(-c3ccco3)s2)cn1 (stereo not given)	23.6
Cc1noc(CN2CCN(C(=O)c3ccccn3)CC2)n1	37.3
CNc1nc2cn(C3CC(C)(C)NC(C)(C)C3)c(=O)c-2c[nH]1	25.1
CC(C)c1nc(CN2CCOC(Cn3cccn3)C2)no1 (stereo not given)	-38.7
CS(=O)(=O)N1CCC(c2cncc(Cl)n2)CC1	-1.16
CCOC(=O)N1CCC(NC(=O)Nc2cccnc2OCC)CC1	-35.7
CC(=O)N1CCc2c(nc(N(C)C)nc2NCCCn2ccnc2)C1	18.4
Cc1ccc2ncccc2c1CN1CC[C@H](N(C)C)[C@H](CCC(=O)O)C1	-102
COc1ccc2c(c1)CCCN2C(=O)CN1CCOC(C)C1 (stereo not given)	50.9
COc1cccc(OCC2CCCN(Cc3ncc[nH]3)C2)c1 (stereo not given)	22.6
Cc1cc(C)nc(N2CCCC(C)(c3[nH]ncc3C(=O)N(C)C)C2)n1 (stereo not given)	53.1
CN(CCCc1ccc(C(F)(F)F)cc1)Cc1nccn1C	66.8
N#Cc1cnc2ccccc2c1N1CCN(C(=O)C2CCC2)CC1	90.6
O=C(NCc1ccco1)[C@@H]1CC[C@@H]2[C@@H](CCN2CC2CC2)O1	12.3
CC(C)CCC(=O)NCC(=O)N1CCCCCC1c1ccco1 (stereo not given)	19.3
CN1CCN(c2ccc3ccc(C(=O)N4CCCO4)cn23)CC1	51.2
